The source made the active and inactive calls. Rule for the calls: active = hit-call score of the fitted dose curve at least 0.9, where 1 is the maximum; inactive = score below 0.9.
What was measured:
[1] = APR_HepG2_P-H2AX_72hr: Apredica 72-hour HepG2 Assay for H2AX Phosphorylation (AID 2282916); conditions: imaging, actives raise or lower the signal;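 note: phospho-histone H2A.x immunostain intensity per cell marking DNA damage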
Procedure, shortened: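 HepG2 human liver cells were exposed for 72 hr to compounds at 0.39–200 uM (10 concentrations, duplicate per plate) in 0.5% v/v DMSO. Fixed, permeabilized cells were immunolabeled for phospho-histone H2A.x with Hoechst 33342 and imaged by HCS fluorescence; bidirectional fit versus DMSO.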

[2] = APR_HepG2_MitoMembPot_72hr: Apredica 72-hour HepG2 Assay for Mitochondrial Membrane Potential (AID 2282917); conditions: imaging, actives raise or lower the signal
Procedure, shortened: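 HepG2 cells dosed 72 hr with compound at 0.39–200 uM in duplicate, 0.5% v/v DMSO final. Mitochondria stained with 250 nM MitoTracker Red CMXRos for 30 min before formaldehyde fixation, imaged by high-content fluorescence; bidirectional fit versus DMSO.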

[3] = APR_HepG2_MitoticArrest_72hr: Apredica 72-hour HepG2 Assay for Mitotic Arrest (AID 2282918); conditions: high-content imaging, actives raise or lower the signal
Procedure, shortened: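 HepG2 cells treated 72 h at 0.39–200 uM, 0.5% DMSO final; formaldehyde-fixed, stained with Hoechst 33342 and phospho-histone H3 antibody, imaged by high-content fluorescence; bidirectional fit versus DMSO.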

[4] = APR_HepG2_MicrotubuleCSK_72hr: Apredica 72-hour HepG2 Assay for Microtubule CSK Stabilty (AID 2282919); conditions: HepG2 microtubule cytoskeleton, high-content imaging, actives raise or lower the signal
Procedure, shortened: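 HepG2 cells were exposed 72 hr to compound at 0.39–200 uM in duplicate (0.5% DMSO final), then fixed and permeabilized. Alpha-tubulin immunofluorescence was imaged by high-content microscopy, with bidirectional fitting against DMSO and taxol as positive control.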

[5] = APR_HepG2_P-H2AX_24hr: Apredica 24-hour HepG2 Assay for H2AX Phosphorylation (AID 2282920); conditions: high-content imaging, actives raise or lower the signal
Procedure, shortened: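 HepG2 cells dosed 24 h at 0.39–200 uM (10 points, duplicate, 0.5% DMSO final). Formaldehyde-fixed and permeabilized, then immunostained for phospho-H2A.x with Hoechst. Fluorescence quantified by high-content imaging, fitted bidirectionally versus DMSO.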

[6] = APR_HepG2_StressKinase_72hr: Apredica 72-hour HepG2 Assay for Stress Kinase (AID 2282921); conditions: HepG2 stress kinase (phospho-c-Jun) imaging, actives raise or lower the signal
Procedure, shortened: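 Cells were exposed for 72 h to ten concentrations (0.39–200 uM, duplicate) at 0.5% v/v DMSO final, then fixed with 3.7% formaldehyde, permeabilized and immunostained for phospho-c-Jun (Cy3 secondary) with Hoechst nuclear counterstain.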

[7] = APR_HepG2_StressKinase_24hr: Apredica 24-hour HepG2 Assay for Stress Kinase (AID 2282922); conditions: HepG2 stress kinase (phospho-c-Jun) imaging, actives raise or lower the signal
Procedure, shortened: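 HepG2 cells exposed 24 h to 0.39–200 uM compound in duplicate (0.5% v/v DMSO final). Cells fixed in 3.7% formaldehyde, permeabilized and immunostained for phospho-c-Jun; read by high-content fluorescence imaging, fitted bidirectionally against DMSO.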

[8] = APR_HepG2_p53Act_72hr: Apredica 72-hour HepG2 Assay for p53 Activation (AID 2282923); conditions: high-content imaging, actives raise or lower the signal;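 note: average cellular p53 protein immunofluorescence intensity in HepG2 cells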
Procedure, shortened: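 Cells were dosed for 72 hr with compounds at 0.39–200 uM in duplicate (final DMSO 0.5% v/v), then fixed in 3.7% formaldehyde, permeabilized with Triton X-100 and immunostained for p53 (Cy5) with Hoechst 33342 nuclear counterstain.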

[9] = APR_HepG2_MitoMass_72hr: Apredica 72-hour HepG2 Assay for Mitochondrial Mass (AID 2282924); conditions: high-content imaging, actives raise or lower the signal;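 note: MitoTracker Red CMXRos stain intensity per cell imaged as mitochondrial mass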
Procedure, shortened: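 HepG2 cells dosed 72 hr at 0.39–200 uM (0.5% DMSO), in duplicate. MitoTracker Red CMXRos 250 nM loaded 30 min before formaldehyde fixation; high-content fluorescence imaging, bidirectional fit versus DMSO.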

[10] = APR_HepG2_NuclearSize_72hr: Apredica 72-hour HepG2 Assay for Nuclear Size (AID 2282925); conditions: high-content imaging, actives raise or lower the signal
Procedure, shortened: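 HepG2 cells dosed 72 h at 0.39–200 uM (10 concentrations, duplicate) in 0.5% v/v DMSO final. Fixed, Hoechst 33342-stained nuclei imaged; nuclear diameter measured by automated image analysis. Bidirectional fit versus DMSO.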

SMILES	outcome [1]	outcome [2]	outcome [3]	outcome [4]	outcome [5]	outcome [6]	outcome [7]	outcome [8]	outcome [9]	outcome [10]	AC50 [5]	AC50 [8]	AC50 [4]	AC50 [1]	AC50 [3]	AC50 [2]	AC50 [6]
CC(C)[C@H](C(=O)O[C@H](C#N)c1cccc(Oc2ccccc2)c1)c1ccc(Cl)cc1	inactive	inactive	inactive	inactive	inactive	inactive	inactive	inactive	inactive	inactive							
CCCSP(=O)(OCC)SCCC	inactive	inactive	inactive	inactive	inactive	inactive	inactive		inactive	inactive							
COP(=O)(NC(C)=O)SC (configuration not stated)	inactive	inactive	inactive	inactive	inactive	inactive	inactive	inactive	inactive	inactive							
CCOC(=O)CC(SP(=O)(OC)OC)C(=O)OCC (configuration not stated)	inactive	inactive	inactive	inactive	inactive	inactive	inactive	inactive	inactive	inactive							
CNc1cnn(-c2cccc(C(F)(F)F)c2)c(=O)c1Cl	inactive	inactive	inactive	inactive	inactive	inactive	inactive	inactive	inactive	inactive							
CC1=NNC(=O)N(/N=C/c2cccnc2)C1	inactive	inactive	inactive	inactive	inactive	inactive	inactive	inactive	inactive	inactive							
CCC(=O)Nc1ccc(Cl)c(Cl)c1	inactive	inactive	inactive	inactive	inactive	inactive	inactive	inactive	inactive	inactive							
COP(=O)(OC)C(O)C(Cl)(Cl)Cl (configuration not stated)	inactive	inactive	inactive	inactive		inactive	inactive		inactive	inactive	100 µM (active)	113 µM (active)					
CON=C(C(=O)OC)c1ccccc1CON=C(C)c1cccc(C(F)(F)F)c1	inactive	inactive			inactive	inactive	inactive	inactive	inactive	inactive			0.309 µM (active)				
CCOP(=S)(OCC)Oc1ccc2c(C)c(Cl)c(=O)oc2c1		inactive			inactive	inactive	inactive	inactive	inactive	inactive			40.5 µM (active)	100 µM (active)	93.2 µM (active)		
CN1COCN(Cc2cnc(Cl)s2)C1=N[N+](=O)[O-]	inactive	inactive	inactive	inactive	inactive	inactive	inactive	inactive	inactive	inactive							
CC(C)N(C(=O)SCC(Cl)=C(Cl)Cl)C(C)C	inactive	inactive	inactive		inactive	inactive	inactive	inactive	inactive	inactive			99.5 µM (active)				
CCOC(=O)COc1cc(-c2nn(C)c(OC(F)F)c2Cl)c(F)cc1Cl	inactive	inactive	inactive	inactive	inactive	inactive	inactive	inactive	inactive	inactive							
CCNc1nc(Cl)nc(NC(C)(C)C#N)n1	inactive	inactive	inactive	inactive	inactive	inactive	inactive	inactive	inactive	inactive							
C=C(C)[C@H]1Cc2c(ccc3c2O[C@@H]2COc4cc(OC)c(OC)cc4[C@@H]2C3=O)O1				inactive			inactive		inactive	inactive	12.2 µM (active)			1.62 µM (active)	1.15 µM (active)	15.7 µM (active)	4.05 µM (active)
FC(F)C(F)(F)OCC(Cn1cncn1)c1ccc(Cl)cc1Cl (configuration not stated)		inactive			inactive	inactive	inactive		inactive	inactive		116 µM (active)	84.6 µM (active)	105 µM (active)			
CCCOc1nn(C(=O)NS(=O)(=O)c2ccccc2C(=O)OC)c(=O)n1C	inactive	inactive		inactive	inactive	inactive	inactive	inactive	inactive	inactive							
CCOP(=O)(OCC)Oc1cc(C)nc(C(C)C)n1	inactive	inactive		inactive	inactive	inactive	inactive	inactive	inactive	inactive							
CCCSP(=O)(OCC)Oc1ccc(Br)cc1Cl (configuration not stated)	inactive	inactive			inactive	inactive	inactive	inactive	inactive	inactive			113 µM (active)				
CCOP(=S)(OCC)OC(Cl)C(Cl)(Cl)Cl (configuration not stated)	inactive	inactive			inactive	inactive	inactive	inactive	inactive	inactive			109 µM (active)				
